How the values were obtained:
Assay in all cases: PBM binding z-score (relative to random genomic background probes); higher = stronger binding; sequences stand for … in GC…GCGATTGACAGCGTAGAATGAAGG
[1] = test system: RARb homodimer (NR concentration 270 nM)
How it was run: (§1)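 Ligand-free nuclear receptor dimers were bound for 1 h to custom Agilent 4×180K protein-binding microarrays. Detection used antibodies against each partner (one per run). Binding z-scores rest on regression-normalized fluorescence, with random background probes as the reference.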

[2] = test system: RARg:RXRa (NR concentration 270 nM, RXRa partner concentration 90 nM)
How it was run: as §1

[3] = test system: RARg homodimer (NR concentration 270 nM)
How it was run: as §1

[4] = test system: RXRa DBDmut IVT, anti-RXR (DBD mutation: RXRa K156A/R161A, NR concentration 90 nM)
How it was run: as §1

[5] = test system: RXRa homodimer (NR concentration 180 nM)
How it was run: as §1

[6] = test system: THRa:RXRa (NR concentration 90 nM, RXRa partner concentration 90 nM)
How it was run: as §1

[7] = test system: THRa homodimer (NR concentration 90 nM)
How it was run: as §1

[8] = test system: VDR homodimer (NR concentration 270 nM)
How it was run: as §1

Sequence	PBM binding z-score [1]	PBM binding z-score [2]	PBM binding z-score [3]	PBM binding z-score [4]	PBM binding z-score [5]	PBM binding z-score [6]	PBM binding z-score [7]	PBM binding z-score [8]
ATATGTAGGTTAGCTAGGGTCATTCAGACTAGGC	3.17	3.33	2.68	1.24	3.71	5	2.64	3.63
CCCGAAAGGTCGGTTGAGGTGAGTATACGGATAA	2.61	2.9	3	0.858	2.41	4.99	1.8	0.636
TCATATAGGTAATACCGGTGAAAGTCGGCATCTA	-0.00712	0.24	0.212	1.35	0.935	0.246	0.113	-0.092
GCACCAAGGTGAATAGGTCGTTGATGAGTAGGCG	1.77	2.42	1.1	0.00127	1.77	1.63	0.229	-0.0787
CCTAGCAGGCCAGGGTCTCTCAAGCATTTCGCTT	-0.597	-0.659	-0.606	-0.912	-0.675	-0.53	-0.611	-0.871
GATACAGGGTCAACGCCAGAGTACGCGTATTGAT	3.62	5.79	6.23	2.6	6.68	3.42	1	2.52
TCTTGTAGATCAAGCAGGTTAAGATAGCCTGAGT	0.14	0.091	0.0595	0.547	0.359	0.324	-0.172	-0.247
AGAACGATGGCACGCTGAGTTGATAGCAGAGTAG	-0.907	-0.162	-0.0451	-0.483	-0.397	-0.632	-1.01	-0.128
ATCTCTAGGTAAGGTTCAGTGAAAGATCGATAGA	0.959	0.973	1.03	1.35	0.69	0.888	0.39	2.32
GCTGCTAGGTTAGGTTGGTCAGCTAACGGGTACG	0.8	0.0162	0.355	0.0127	-0.131	0.0584	-0.34	0.253
CCGACTGGGACATAAGGTTACCATAAGCCAGCCC	1.42	0.813	0.738	-0.237	1.01	2.26	1.7	-0.0177
CCTGCTAGGTCAAGGTCAGCTAATCTACAGTATG	5.07	5.45	7.01	2.36	4.54	3.97	2.88	1.23
AGCATGAGGTTATACGTAGATCAGGGAAGAAAGT	0.998	1.64	1.3	1.63	1.8	2.11	0.665	0.812
CGTCCAAGGTCCGCAGGTCAGTGAAAGCGACGTG	2.24	1.06	1.49	0.0611	0.267	1.04	0.0358	-0.00185
CGAACTACGTCAGAACAGGACAGTGAAGGATGAT	-0.0991	-0.0189	0.316	0.247	-0.063	0.397	-0.497	-0.159
TGAATGAGGTTAAAAATCAGGGAACGTGGCGTCG	0.129	1.38	0.835	1.26	2.24	1.67	-0.0675	0.4
AGAACGAGGGCACGCTGAGTTGGTAGCAGAGTAG	1.01	1.69	2.37	1.55	1.19	1.56	-0.105	0.953
CCTCGGAGGACGACAGGAGGTCAGAGCTGCCAGA	2.84	2.54	2.08	-0.23	1.84	2.33	0.421	0.665
CCTCGGAGGACAGAAGGTCAGAACTGTCCGCTTT	3.17	2.9	2.58	0.39	1.43	1.85	0.203	0.761
CCTACTGGGCTAAAGGTCATTGATTCCAATGCTC	4.22	4.96	4.27	1.17	5.21	3.15	0.533	2.18
CATACAGGGTCAGCTAGGCCAGAGAAGGGACGGC	3.35	4.63	5.1	1.74	4.46	2.99	0.568	1.67
CCTCGGAGGACAGAAGGGCAGAGCTGTCCGCTTT	0.947	0.328	0.965	-0.318	-0.72	-0.248	-1.05	-0.623
ACTAGTTGGTCAGCTGAGATCACACACAATTCGG	0.406	0.638	0.88	0.396	0.449	0.991	-0.107	-0.0701
TAGCCTAGGTCATTCAGGGGCCTGTATAGAAAGC	2.65	4.31	4.02	1.75	2.48	3.54	0.286	1.04
CCGACTGAGGCAAAGGTTACCATACTCAGTACGA	1.76	1.73	1.29	0.393	2.61	1.54	0.023	-0.216
CTCGAAAGGTCGTGCTCACGTGAGTATACCAAAC	2.82	4.15	3.6	1.95	4.71	2.41	-0.0324	1.06
ATATGTAGGTTATAGGGTCATTCAGTTTGCGCAT	3.76	4.28	3.26	2.26	4.98	3.83	3.31	4.34
CCGACTGGGGCAAAGGTTGCCATACTCAGTACGA	0.697	1.32	0.395	-0.142	1.32	0.333	-0.54	0.111

Source: the supplement of paper PMC6555819
